Source: PubChem (National Center for Advancing Translational Sciences (NCATS))
IP6K1 inhibitor – IP6K1 kinase inhibition; Q92551; IP6K1 kinase, ADP-Glo luminescence, 2 h; active compounds read low; activity change, % (series mostly up to about 58 µM); hit rate 0.81% among 140,000; AID 1645851; in the data active means activity change below about -25%; further: on the % scale 0 is the no-effect control and ±100 the full control effect
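ADP-Glo luminescence measures ADP made by human IP6K1 during a 2 h RT reaction with ATP/IP6 (mix at 1.3 mM/130 uM); top library doses 57.5 and 19.1 uM final.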
SNCA viab count – counter-screen for SNCA expression inhibitors: cell viability; HEK-293-SNCA-luc viability, GF-AFC fluorescence, 24 h; Potency, µM (titrated, usually from 57.1 µM), inactives show at the highest dose activity change, negative = cytotoxicity, actives largely listed as cytotoxic; hit rate 0.12% among 150,000; AID 1671193;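 further: potency means the concentration at half of the fitted maximal effect; 0% = DMSO-treated cells and -100% = medium-only wells without cells; nearly all actives have a fitted effect of over 30% in size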
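Cytotoxicity counterscreen: after 24 h compound treatment of genome-edited SNCA-luciferase HEK-293 cells, live-cell protease substrate GF-AFC read by fluorescence after 30 min; activity scaled between DMSO (0%) and medium-only (-100%), curves Hill-fitted.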
SNCA expr inhib – inhibitors of alpha-synuclein (SNCA) gene expression; AID 1671194; HEK-293 SNCA-luciferase knock-in, luminescence, 24 h; Potency, µM (series often up to 57.2 µM), without a hit: top-dose activity change, negative = inhibition, most hits filed as inhibitors; hit rate 0.17% among 140,000;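 further: potency means the concentration at half of the fitted maximal effect; plate controls were DMSO cells for no effect and cell-free wells for full effect; nearly all actives have a fitted effect of over 45% in size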
KDM5B inhibitor – KDM5B demethylase inhibition. KDM5B demethylase, FDH-coupled NADH fluorescence (FDH is formaldehyde dehydrogenase). hit rate 2.6% among 220,000. Potency, µM (titrated, usually from 57.7 µM), hits mostly inhibitors; further: potency means the concentration at half of the fitted maximal effect; 0% is about no effect; nearly all actives have a fitted effect of over 70% in size
Target sequence (Q9UGL1 whole entry, looked up): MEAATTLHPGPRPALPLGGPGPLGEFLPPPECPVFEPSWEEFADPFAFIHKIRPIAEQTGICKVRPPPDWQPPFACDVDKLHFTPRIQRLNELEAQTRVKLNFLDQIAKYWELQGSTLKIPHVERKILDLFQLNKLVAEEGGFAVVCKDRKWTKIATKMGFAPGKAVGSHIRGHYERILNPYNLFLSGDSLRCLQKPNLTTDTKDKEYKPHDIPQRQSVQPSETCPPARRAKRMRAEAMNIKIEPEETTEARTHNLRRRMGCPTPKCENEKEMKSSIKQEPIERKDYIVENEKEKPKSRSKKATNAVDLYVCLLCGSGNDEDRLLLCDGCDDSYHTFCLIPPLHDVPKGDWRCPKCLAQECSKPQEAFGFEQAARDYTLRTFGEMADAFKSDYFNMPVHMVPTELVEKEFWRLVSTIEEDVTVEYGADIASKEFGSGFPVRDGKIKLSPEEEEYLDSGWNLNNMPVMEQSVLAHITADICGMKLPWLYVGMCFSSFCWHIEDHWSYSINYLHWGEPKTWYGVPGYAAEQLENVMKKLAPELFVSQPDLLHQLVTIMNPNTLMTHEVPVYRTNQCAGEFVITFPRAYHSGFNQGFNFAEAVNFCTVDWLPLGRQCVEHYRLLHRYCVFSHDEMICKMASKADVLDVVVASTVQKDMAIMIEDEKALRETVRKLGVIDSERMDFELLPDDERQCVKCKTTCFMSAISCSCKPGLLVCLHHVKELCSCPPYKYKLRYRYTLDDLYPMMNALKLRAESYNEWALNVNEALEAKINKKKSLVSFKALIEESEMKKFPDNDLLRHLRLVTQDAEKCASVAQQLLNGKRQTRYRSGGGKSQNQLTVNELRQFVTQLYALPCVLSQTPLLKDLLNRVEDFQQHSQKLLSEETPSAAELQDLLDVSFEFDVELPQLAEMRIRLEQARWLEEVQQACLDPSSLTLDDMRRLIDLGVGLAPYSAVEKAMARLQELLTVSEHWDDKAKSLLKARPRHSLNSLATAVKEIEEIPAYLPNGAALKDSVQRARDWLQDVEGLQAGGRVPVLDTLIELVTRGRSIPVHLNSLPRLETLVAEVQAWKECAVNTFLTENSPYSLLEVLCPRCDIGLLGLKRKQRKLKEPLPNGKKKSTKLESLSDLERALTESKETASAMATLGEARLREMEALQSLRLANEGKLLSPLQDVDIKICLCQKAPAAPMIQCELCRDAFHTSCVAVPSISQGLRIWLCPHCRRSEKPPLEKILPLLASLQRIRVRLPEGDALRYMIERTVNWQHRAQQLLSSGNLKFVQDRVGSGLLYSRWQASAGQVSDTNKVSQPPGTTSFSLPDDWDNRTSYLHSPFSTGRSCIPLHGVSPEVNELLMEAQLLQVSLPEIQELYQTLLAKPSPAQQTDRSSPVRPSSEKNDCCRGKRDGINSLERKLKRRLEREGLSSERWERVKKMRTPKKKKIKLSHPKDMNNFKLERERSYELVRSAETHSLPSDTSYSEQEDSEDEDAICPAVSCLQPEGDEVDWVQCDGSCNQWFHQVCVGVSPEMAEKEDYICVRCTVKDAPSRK
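Here, H3K4me3 peptide (12.5 µM in substrate mix) is demethylated by KDM5BΔAP, 200 nM final, after 10 min compound exposure. Formaldehyde product is coupled through FDH (0.25 U/mL in mix) to NADH fluorescence; 30-min ΔRFU feeds dose-response curves.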
Numbers without * were called inactive; [ ] = dose if it differs, or a comment. In the library only some 2.8% were active in any assay of this set; here they are far more common. Unless noted, the call rests on the fitted dose curve; in most records, active means well fitted curve in the direction sought with a large enough effect; inconclusive means small, poorly fitted or top-dose-only effect, or another doubt; inactive means no such curve, though single readings can be large; an effect the other way counts as inactive or inconclusive.

N#Cc1cccc(NC(=O)O[C@@H]2CO[C@H]3[C@@H]2OC[C@@H]3Nc2nccc(-c3cccc(F)c3)n2)c1 was read as IP6K1 inhibitor 2, SNCA viab count inconclusive, SNCA expr inhib inconclusive and KDM5B inhibitor 6.3µM*.
COCCCNC(=O)c1cccc2c1CCN2C(=O)Nc1cccc(C)c1 was read as IP6K1 inhibitor -6, SNCA viab count -6%, SNCA expr inhib 3.5µM* and KDM5B inhibitor inactive.
CCOCC1(C)COc2ccc(C(=O)Nc3ccccn3)cc2N1 (stereo unspecified) was read as IP6K1 inhibitor -4, SNCA viab count 1%[87.6 µM], SNCA expr inhib 35%[87.6 µM] and KDM5B inhibitor 32µM*.
Screening CN(C)C(=O)c1ccc(-c2nnc3ccc(NC(=O)C4CCC4)cn23)cc1 returned IP6K1 inhibitor -3, SNCA viab count -14%, SNCA expr inhib 1% and KDM5B inhibitor 22µM*.
For CC(=O)Nc1ccc(CC(=O)N2CCc3c(nc4cc(-c5ccccc5Cl)[nH]n4c3=O)C2)cc1 the results were IP6K1 inhibitor 31, SNCA viab count 8%, SNCA expr inhib 23% and KDM5B inhibitor 25µM*.
O=Cc1ccc(-c2cccc(O)c2)cc1 was read as IP6K1 inhibitor -18, SNCA viab count 4%[87.6 µM], SNCA expr inhib -24%[87.6 µM] and KDM5B inhibitor 13µM*.
Screening c1ccc(-c2ccccc2Nc2cnc3ccc(N4CCOCC4)nn23)cc1 returned IP6K1 inhibitor -18, SNCA viab count inconclusive, SNCA expr inhib -23%[87.6 µM] and KDM5B inhibitor inactive.
For CCOc1ccc(-c2cc3c(=O)n(CCNC(=O)c4cccc(N(C)C)c4)ccn3n2)cc1 the results were IP6K1 inhibitor -10, SNCA viab count -6%, SNCA expr inhib 94% and KDM5B inhibitor 32µM*.
`CC(=O)N[C@H]1CO[C@H]2[C@@H]1OC[C@@H]2Nc1nccc(-c2cccc(F)c2)n1` gave IP6K1 inhibitor -8, SNCA viab count 3%[87.6 µM], SNCA expr inhib inconclusive and KDM5B inhibitor 35µM*.
`CCCOc1nccnc1NC1CCN(C(=O)c2ccsc2)CC1` gave IP6K1 inhibitor 0, SNCA viab count 10%, SNCA expr inhib -18% and KDM5B inhibitor 28µM*.
For CC1(C)Cc2cccc(OCC(=O)Nc3cccc(C(N)=O)c3)c2O1 the results were KDM5B inhibitor inactive.
`O=C(c1cc(CC2(NCc3ccccc3F)COC2)no1)N1CCCCC1` gave IP6K1 inhibitor 19, SNCA viab count -19%[87.6 µM], SNCA expr inhib 12%[87.6 µM] and KDM5B inhibitor inactive.
`O=C(c1ccc2nc[nH]c2c1)N1CCCC2(C1)Nc1cccnc1NC2=NC1CCCC1` (stereo unspecified) gave IP6K1 inhibitor -8, SNCA viab count inconclusive, SNCA expr inhib 1% and KDM5B inhibitor 28µM*.
`Cc1noc(C)c1-c1cnc(Nc2ccc(Cl)cn2)c2c1CCO2` gave IP6K1 inhibitor -22, SNCA viab count 6%[87.6 µM], SNCA expr inhib 47%[87.6 µM] and KDM5B inhibitor 28µM*.
`N#Cc1ccccc1CN1CCN(c2nccc(CCC(F)(F)F)n2)CC1` gave IP6K1 inhibitor 11, SNCA viab count 8%, SNCA expr inhib -16% and KDM5B inhibitor inactive.
Cc1ccc(-n2ncc3c(N4CCCCC4)ncnc32)cc1 was read as IP6K1 inhibitor 14, SNCA viab count 3%, SNCA expr inhib 0.89µM* and KDM5B inhibitor inconclusive.
CC1(CNc2ccccc2)COc2ccc(C(=O)NCc3ccc(F)cc3)cc2N1 (stereo unspecified) was read as IP6K1 inhibitor 3, SNCA viab count inconclusive, SNCA expr inhib -28%[87.6 µM] and KDM5B inhibitor 32µM*.
Cc1ccc(C)c(OCCSc2nc3ccccc3n2CC(=O)N2CCOCC2)c1 was read as IP6K1 inhibitor 13, SNCA viab count inconclusive, SNCA expr inhib inconclusive and KDM5B inhibitor inactive.
`CCCOc1nccnc1NC1CCN(C(=O)c2ccccn2)CC1` gave IP6K1 inhibitor 4, SNCA viab count 1%, SNCA expr inhib 6% and KDM5B inhibitor 28µM*.
`Cn1ccc2c(C(=O)NCCC(N)=O)nc(-c3cccc(CO)c3)cc21` gave IP6K1 inhibitor -2, SNCA viab count -4%[87.6 µM], SNCA expr inhib 1%[87.6 µM] and KDM5B inhibitor inactive.
`Cc1cn2nc(C(=O)N3CCN(c4ccccc4F)CC3)cc2c(N2CCCC2)n1` gave IP6K1 inhibitor 0, SNCA viab count 1%, SNCA expr inhib inconclusive and KDM5B inhibitor 32µM*.
Screening COc1cccc(NC(=O)c2cnc3c(c2)N(Cc2ccccc2)CCC3)c1 returned IP6K1 inhibitor -7, SNCA viab count -12%[87.6 µM], SNCA expr inhib -12%[87.6 µM] and KDM5B inhibitor 32µM*.
Screening COc1ccc(CNC(=O)COC(=O)c2cc(Cl)c[nH]2)cc1 returned KDM5B inhibitor inactive.
For CCCN(Cc1ccc(OC)cc1)Cc1cc(=O)oc2ccc(OC)cc12 the results were KDM5B inhibitor inactive.
COc1ccc(-c2ccc3nnc(CNC(=O)c4ccc(C)cc4C)n3n2)cc1 was read as IP6K1 inhibitor 7, SNCA viab count -2%, SNCA expr inhib 5% and KDM5B inhibitor 28µM*.
For CN1Cc2cccn2CC1CNC(=O)c1cc(CN2CCOCC2)on1 (stereo unspecified) the results were IP6K1 inhibitor -1, SNCA viab count 6%, SNCA expr inhib 24% and KDM5B inhibitor 18µM*.
`O=C(NCC1CCCO1)c1cc(-c2ccccc2F)cc2c1OCCN2Cc1cccnc1` (stereo unspecified) gave IP6K1 inhibitor -15, SNCA viab count -22%, SNCA expr inhib -13% and KDM5B inhibitor 20µM*.
Screening CCOC(=O)C1CCN(C(=O)c2cn3cc(-c4ccc(OC)cc4)sc3n2)CC1 returned IP6K1 inhibitor 6, SNCA viab count -2% and SNCA expr inhib 50%.
CCc1noc(-c2cccn3c(CNC(=O)c4ccc(F)cc4)nnc23)n1 was read as IP6K1 inhibitor 11, SNCA viab count -1%, SNCA expr inhib -22% and KDM5B inhibitor 25µM*.
Screening C#CCNC(=O)c1nc(-c2cccc(C(F)(F)F)c2)c2cnccn12 returned IP6K1 inhibitor 0, SNCA viab count -1%, SNCA expr inhib 35% and KDM5B inhibitor 32µM*.
Screening Cc1cn2nc(C(=O)NC(C)c3ccccc3)cc2c(N2CCSCC2)n1 (stereo unspecified) returned IP6K1 inhibitor -3, SNCA viab count 7%, SNCA expr inhib -13% and KDM5B inhibitor inconclusive.
For CC(C)c1nc2ccc(C(=O)NCCCN3CCN(c4ccc(F)cc4)CC3)cc2o1 the results were IP6K1 inhibitor 17, SNCA viab count 10%, SNCA expr inhib 0% and KDM5B inhibitor inactive.
For COC(=O)c1c(SC)nc2ccccc2c1OCc1cc(C)ccc1C the results were IP6K1 inhibitor 40, SNCA viab count 6%, SNCA expr inhib inconclusive and KDM5B inhibitor inactive.
Screening CN(CC1CC1)C(=O)c1cc(-c2ccccc2Cl)nc2ccccc12 returned KDM5B inhibitor inactive.
